The source of these data is paper PMC12136788.

The labels stand for the following.
B1: chr9:137457406:137457901:-|CDS|ENSG00000165802|control|control|control (ssRNA)
RNA: GGGAGUUCUACAGUCCGACGAUCCGCCUGUCCCUCGUCUCCAACGGCUGCUACGAGGGCAGCCUCUCAGAGGAGCCCAGCAUUAGGAAGCCCGCAGGCGAGGGCCCUCAGCCUCGAGUGUACACCAUCUCUGGGGAGCCUGCCCAACAGAGGAUUGAGCAUCA
B2: ENSG00000039319:stop:overlap|stop_codon|ENSG00000039319|stop_codon|NA|stop_codon (ssRNA)
RNA: GGGAGUUCUACAGUCCGACGAUCCCAACUCUAGUUUACCAUUAGAAAUAGAAUUAGUGUUUUUCAUUAUAGAACAUCUUUUUUAGUGAAAGAAUGUGCCAUAUUACAUAUUGCAACCUAAUUUGUUAAAACUAACUCCAGCACCAACAGAGGAUUGAGCAUCA
B3: chr9:21239001:21239365:-|three_prime_utr|ENSG00000228083|control|control|control (ssRNA)
RNA: GGGAGUUCUACAGUCCGACGAUCCAAAAUUUUCAAAUGUUUUCAGGAGUGUAAAGAAGCAUCAUGUAUACCUGUGCAGGCACUAGUCCUUUACAGAUGACCAUGCUGAUGUCUCCUUUCAUCUAUUUAUUUAAAUAUUUAUUUCAACAGAGGAUUGAGCAUCA
B4: chr14:44928120:44928223:-|3pUTR|ENSG00000179454|unk|total|mutant (ssRNA)
RNA: GGGAGUUCUACAGUCCGACGAUCCCGUACAGCAGGCCUCCCAGUGCUGAUGUAAAUAUUUGAGCAGUGUUCCGUACCAUUCUCCGUGCAUAUUAAUUUUUUUAUAUAUCCUUAUAAUUUCCGUUUUUUAAGAUCUUUGCUUUUCAACAGAGGAUUGAGCAUCA
B5: chr10:62095068:62095169:+|3pUTR|ENSG00000150347|msi1|FALSE|unique (ssRNA)
RNA: GGGAGUUCUACAGUCCGACGAUCCCAUUUGCUUCAAUUAAUUAUUUACCUUCCUGUGGAAUAAUAUAUAUAUAUAUAUUUAAUAGAACCAUAGAUAGACUAGUAGAAUUUAGAUUAUAAAUGUGUGAGUGCAGAUUAUCCUGCCAACAGAGGAUUGAGCAUCA
B6: chr7:127374855:127374969:-|CDS|ENSG00000048405|unk|FALSE|unique (ssRNA)
RNA: GGGAGUUCUACAGUCCGACGAUCCCUAGAAGCCAUAUAUCCAAGUGUGGACAAACGAGAAUAUAUUAUUAAGCUAGAACCCAUAGAAACUAAUCAAAAUGCAGUAUUUCAAUAUAUUUCGAGGACUGAUAAUCCUAUUGAAGUCAACAGAGGAUUGAGCAUCA
B7: chr14:44928120:44928223:-|3pUTR|ENSG00000179454|unk|FALSE|unique (ssRNA)
RNA: B4 RNA with C24U, C25A, C71U, C72A, C83U, C84A, C120U, C121A
B8: chr2:224511460:224511569:-|CDS|ENSG00000036257|unk|FALSE|bound_elsewhere (ssRNA)
RNA: GGGAGUUCUACAGUCCGACGAUCGAAAGCCAGAAAUUUUUAGCAGAAAAUAGUGCUUCAGUAUAUAUAAAGAAAGUAGAAGCUAGAAUUAAUGAAGAAAUAGAACGAGUGAUGCACUGCCUUGACAAAUCAACGGAAGAACCACAACAGAGGAUUGAGCAUCA
B9: chr7:127374855:127374969:-|CDS|ENSG00000048405|unk|total|mutant (ssRNA)
RNA: B6 RNA with U26C, A27C, U74C, A75C, U83C, A84C
B10: ENSG00000070961:be:win_4451|3pUTR|ENSG00000070961|bound_else_gene|NA|bound_elsewhere_windowed (ssRNA)
RNA: GGGAGUUCUACAGUCCGACGAUCGUUUUGAAGCAACUGUUUAAUUUUUAAAAUUUUUGAAAACUUGCUAAUAACCUUUUGUUCAGAAUUUAGUAGAUUGUUUAAUGCAGGACAUCAACUACAUAAUGAAAGAUGCUUGAAAUGCAACAGAGGAUUGAGCAUCA
B11: chr2:224511460:224511569:-|CDS|ENSG00000036257|unk|total|mutant (ssRNA)
RNA: B8 RNA with U40C, A41C, U50C, A51C, U76C, A77C, U83C, A84C, U100C, A101C
B12: chr10:62095068:62095169:+|3pUTR|ENSG00000150347|msi1|total|mutant (ssRNA)
RNA: GGGAGUUCUACAGUCCGACGAUCCCAUUUGCUUCAAUUAAUUAUUUACCUUCCUGUGGAAUAAUAUAUAUAUAUAUAUUUAACCGAACCACCGACCGACCCGCCGAAUUCCGAUUAUAAAUGUGUGAGUGCAGAUUAUCCUGCCAACAGAGGAUUGAGCAUCA
B13: chr6:89631235:89631336:+|3pUTR|ENSG00000135299|msi1|FALSE|unique (ssRNA)
RNA: GGGAGUUCUACAGUCCGACGAUCUGAAGUUUGAAAGCUCAGAUUAAGCAAGCCAUGCCAAGAAACUGGACGAUGUGUAAGCCUAGACUCUAAAAUUCAAGAUGUGUGAAAUAAUAUAAGUCAAAAGCAAGAAAAACGUAAUCCCAACAGAGGAUUGAGCAUCA
B14: ENSG00000070961:be:win_601|CDS|ENSG00000070961|bound_else_gene|NA|bound_elsewhere_windowed (ssRNA)
RNA: GGGAGUUCUACAGUCCGACGAUCCAGGUCAUUCAGAUACCUGUAGCUGACAUUACUGUUGGAGAUAUUGCUCAAGUGAAAUAUGGUGAUCUUCUUCCAGCUGACGGCAUACUUAUUCAAGGCAACGAUCUUAAAAUUGAUGAACAACAGAGGAUUGAGCAUCA
B15: chr11:10770493:10770605:+|CDS|ENSG00000198730|unk|FALSE|unique (ssRNA)
RNA: GGGAGUUCUACAGUCCGACGAUCACAUGUGGCACCCAGUGAUACAGUUCUUAUGUUUAAUGUGGCCUUGGUCCUGCAAAGAUUAGCUACCUCUGUCCUGAAAGAUGAAAAAAGUAAUCUGAAGGAAGUACUUAAUGCUGUGAACAACAGAGGAUUGAGCAUCA
B16: chr1:51919672:51919773:-|3pUTR|ENSG00000169213|unk|FALSE|unique (ssRNA)
RNA: GGGAGUUCUACAGUCCGACGAUCUAUUCUUUGCCUGCCCCUGGGGUUCUCUGCAGAUGGUCCCAGUAAUAGAUACUCAGCACUAGACUAACAUAACAGGUCACUACACGGGUGCAGAAUCACUUUACAAAAGAAGACUCUGUUCAACAGAGGAUUGAGCAUCA
B17: ENSG00000107863:be:win_5751|CDS|ENSG00000107863|bound_else_gene|NA|bound_elsewhere_windowed (ssRNA)
RNA: GGGAGUUCUACAGUCCGACGAUCACCUGACCAAAUAAACGGAGAAAGCUUCCAGAACGUGAGCAAAAAUGCUAGUUCUGCAGCGAAUGCCCAACCUCAUAAACUGUCUGAAACCCCAGGCAGUAAAGCAGAGUUUCAUCCCUGCAACAGAGGAUUGAGCAUCA
B18: chr1:113685846:113685948:+|3pUTR|ENSG00000081026|unk|FALSE|unique (ssRNA)
RNA: GGGAGUUCUACAGUCCGACGAUCUAUAUACACUUGAGGUUCUGAUUAGAGAAAGAUCUGUAAAUUGCUCAUUAUUUUUUAUAUAGAUAUUUAAAAAAAACAGUUUAUGGCCUGCAUUUCUUUUACUGUCACAUUGGUUUAAUGCAACAGAGGAUUGAGCAUCA
B19: chr21:14485227:14485911:-|three_prime_utr|ENSG00000155307|control|control|control (ssRNA)
RNA: GGGAGUUCUACAGUCCGACGAUCCCCAACUAUAUAUCUACAGAUGCAUUCCAUUUUAACUCUUCUUGAGCUAAAACGUCAAAUAGGAGAGGAAGAUAAGAUAAAUAUUUGUAAAUAAAACCUAAAGUUUAAAUGUUUUAAUCUCAACAGAGGAUUGAGCAUCA
B20: chr2:158176520:158176661:-|CDS|ENSG00000153237|control|control|control (ssRNA)
RNA: GGGAGUUCUACAGUCCGACGAUCGCUGUUGUUGCUCAAUUUGAUCCUGUUAGAAUGAUGUCAGAUACAAUGGCAUCAAAAGCUAGAAUGGGCAUUGAAAUUGAAGAAGAAUUUAUUCUUCAAAAGCCACUCUUCACAUUGAAUCAACAGAGGAUUGAGCAUCA
B21: chr2:151248206:151248307:-|3pUTR|ENSG00000184898|msi1|FALSE|unique (ssRNA)
RNA: GGGAGUUCUACAGUCCGACGAUCUUUUUUUAAAGCAAAGAUUAAAUUCCCAUGUAAAACCUUCCUCCCUAUACAAAAAAGAAUAGCAGCAUUUUUAUCUUCAAUGACAAAGAAUUGAGUCCAAGAAAAUACUGUAUAAACCUUCAACAGAGGAUUGAGCAUCA
B22: chr14:55048714:55048815:+|3pUTR|ENSG00000180008|msi1|FALSE|bound_elsewhere (ssRNA)
RNA: GGGAGUUCUACAGUCCGACGAUCUUUCUAAUUUUGAACAGAUGACUCAGUCCUAAAUCUUUGCCUUUAUUUCCUAUAAAAUGUAGGUGAUACUUGUAACUCGACUUCCUGGAGUUAAUUCUUCAGCAAGAGGUGACCCUGGGACAACAGAGGAUUGAGCAUCA

Residue numbers refer to the chain shown, from its start. The full ranking holds about 5,800 sequences; the median of “enrichment r” is about 0.54, and the highest 2% start at about 16. Many of the other results were omitted from the sample, so the highest values are more common in it than they were.

In the assay the target is MSI1 full-length (mouse, UniProt Q61474 1-362). Briefly: nsRBNS (natural sequence RNA bind-n-seq); RBNS binding buffer (assumed for nsRBNS): 25 mM Tris pH 7.5, 150 mM KCl, 3 mM MgCl2, 0.01% Triton X-100, 500 ug/ml BSA, 20 U/ml SUPERase-In, 4 C; UNK is unkempt and MSI1 is Musashi-1; names of the RNAs are library labels; protein concentration not given here; high values mean tight binding.
Sequence of MSI1 full-length (Q61474 whole entry): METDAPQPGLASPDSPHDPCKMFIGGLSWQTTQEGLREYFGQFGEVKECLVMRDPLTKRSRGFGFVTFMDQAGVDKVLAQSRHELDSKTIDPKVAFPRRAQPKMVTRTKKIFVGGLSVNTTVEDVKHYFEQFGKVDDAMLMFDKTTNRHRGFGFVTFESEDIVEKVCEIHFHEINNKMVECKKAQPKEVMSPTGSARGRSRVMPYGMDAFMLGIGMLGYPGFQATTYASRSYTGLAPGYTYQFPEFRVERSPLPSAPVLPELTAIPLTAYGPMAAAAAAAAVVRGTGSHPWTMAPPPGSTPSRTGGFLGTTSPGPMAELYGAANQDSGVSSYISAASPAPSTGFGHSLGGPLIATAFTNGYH
In turn, B1 displayed a binding signal of 0.4 enrichment R.

As to B2, the binding signal stood at 0.848 enrichment R. To B3 belongs 0.493 enrichment R.

Molecule B4 returned a binding signal of 8.16 enrichment R. As for B5, the binding signal stood at 21.1 enrichment R. In turn, B6 showed a binding signal of 28.2 enrichment R.

B7 gave a binding signal of 35.6 enrichment R. To B8 belongs 36.5 enrichment R. In the case of B9, the binding signal was 0.508 enrichment R.

In turn, B10 came in with a binding signal of 0.619 enrichment R. To B11 belongs 0.432 enrichment R; to B12, 9.42 enrichment R; to B13, 0.258 enrichment R. The molecule B14 returned a binding signal of 0.234 enrichment R. To B15 belongs 0.659 enrichment R. In turn, B16 displayed a binding signal of 0.896 enrichment R. With B17, the binding signal came out at 0.256 enrichment R. To B18 belongs 13.4 enrichment R. To B19 belongs 1.2 enrichment R; to B20, 0.406 enrichment R; to B21, 0.494 enrichment R.

The molecule B22 gave a binding signal of 0.258 enrichment R.
